In PubChem BioAssay one finds growth inhibition, inhibition and outcome data, which are given here for 20 compounds.

The nature of experiment [1]: antimalarial activity against Dd2 strain (AID 2302;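 active = growth inhibition above 50% at the single 2 µM test dose, taken to imply half-maximal potency below 2 µM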;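 note: 0% = DMSO untreated growth and 100% = chloroquine plus artemisinin killed control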). Conditions: P. falciparum Dd2 in RBCs, LDH growth readout, 72 h; at 2 µM; hits give high values.
Experiment [2] is described as follows: HepG2 cytotoxicity, primary screen, cytotoxicity control for P. falciparum antimalarial project, cell-based, ATP luminescence (AID 2303;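 active = inhibition above 50%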;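 note: 0% = DMSO wells and 100% = digitonin-killed cells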). Conditions: HepG2 viability, 24-48 h, at 10 µM, hits give high values.
The target in experiment [3] is L-lactate dehydrogenase (Plasmodium falciparum (isolate CDC / Honduras)) (UniProt Q27743). As to the kind of experiment: PfLDH activity inhibition – cell lysate, 3D7 strain, counter-screen for P. falciparum growth inhibition project (AID 2304).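 Note: 0% = vehicle and 100% = reference inhibitor.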 The note with it: P. falciparum 3D7 crude extract, LDH APAD/NBT absorbance; at 2 µM; hits give high values. (Counterscreens check selectivity or assay interference.)

A short description of experiment [4]: inhibition of 3D7 malaria parasite growth – strain 3D7 (AID 2306).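 Note: 0% = DMSO wells and 100% = chloroquine plus artemisinin control wells.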 The note with it: P. falciparum 3D7 erythrocytic growth, LDH absorbance, 72 h; at 2 µM; hits give high values.
In experiment [5] the target is Calcium-dependent protein kinase 1 (Plasmodium falciparum (isolate 3D7)) (UniProt P62344). Description: PfCDPK1 kinase inhibitors, biochemical, TCAMS library (AID 1159585; cut-off not given, nearly all actives have IC50 up to about 0.98 µM;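 note: inhibitors leave more ATP so luminescence rises with inhibition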). Conditions: recombinant PfCDPK1, Kinase-Glo ATP depletion luminescence. Background: In Kinase-Glo more light means more ATP remaining.
Experiment [6] addresses Plasmodium falciparum protein kinase 6 (PK6, PF3D7_1337100) (UniProt Q8IDW1). As to the kind of experiment: PfPK6 kinase inhibitors, biochemical, TCAMS library (AID 1159586). The note with it: recombinant PfPK6, Kinase-Glo ATP depletion luminescence.
Experiment [7] deals with Protein kinase 7 (PK7), Plasmodium falciparum 3D7 (PF3D7_0213400) (UniProt Q7YTF7). Description: inhibition of Plasmodium PK7 catalytic activity – biochemical, TCAMS antimalarial set, Kinase-Glo luminescence (AID 1159587). Conditions: recombinant PfPK7, Kinase-Glo ATP depletion luminescence.
Experiment [8] addresses Calcium-dependent protein kinase 4 (Plasmodium falciparum (isolate 3D7)) (UniProt Q8IBS5). As to the kind of experiment: PfCDPK4 kinase inhibitors, biochemical, TCAMS library (AID 1159588; cut-off not given, nearly all actives have IC50 up to about 0.91 µM). Conditions: recombinant PfCDPK4, Kinase-Glo ATP depletion luminescence.

Values without a mark were called inactive. For some of these results: Measured potencies and affinities stand elsewhere. The source made the active and inactive calls. Unless noted, the rule behind the calls is not given here.

Calcium-dependent protein kinase 1 (Plasmodium falciparum (isolate 3D7)), sequence (P62344 whole entry, looked up): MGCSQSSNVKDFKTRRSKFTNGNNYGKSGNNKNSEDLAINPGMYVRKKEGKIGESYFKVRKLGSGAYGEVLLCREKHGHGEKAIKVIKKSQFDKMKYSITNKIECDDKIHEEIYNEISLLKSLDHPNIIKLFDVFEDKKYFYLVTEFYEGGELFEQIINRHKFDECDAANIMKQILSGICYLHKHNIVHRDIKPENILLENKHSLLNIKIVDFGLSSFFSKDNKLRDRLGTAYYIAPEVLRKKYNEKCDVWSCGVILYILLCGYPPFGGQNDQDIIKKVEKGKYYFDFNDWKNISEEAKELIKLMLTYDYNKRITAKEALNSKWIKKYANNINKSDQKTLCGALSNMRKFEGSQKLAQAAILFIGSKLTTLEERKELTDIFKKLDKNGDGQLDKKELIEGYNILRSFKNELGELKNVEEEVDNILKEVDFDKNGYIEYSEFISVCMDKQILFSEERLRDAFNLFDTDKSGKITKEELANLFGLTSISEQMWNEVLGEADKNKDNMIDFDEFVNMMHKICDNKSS
L-lactate dehydrogenase (Plasmodium falciparum (isolate CDC / Honduras)), sequence (Q27743 whole entry, looked up): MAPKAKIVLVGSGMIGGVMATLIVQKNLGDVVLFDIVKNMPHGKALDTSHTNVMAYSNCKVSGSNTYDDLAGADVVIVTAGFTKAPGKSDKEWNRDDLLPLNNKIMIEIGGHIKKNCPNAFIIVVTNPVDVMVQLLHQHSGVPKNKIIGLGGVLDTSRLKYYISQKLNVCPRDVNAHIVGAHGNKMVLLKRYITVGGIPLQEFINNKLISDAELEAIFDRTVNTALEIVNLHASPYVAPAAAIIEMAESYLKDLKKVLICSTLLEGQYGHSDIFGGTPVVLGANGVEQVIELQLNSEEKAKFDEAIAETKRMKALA
Calcium-dependent protein kinase 4 (Plasmodium falciparum (isolate 3D7)), sequence (Q8IBS5 whole entry, looked up): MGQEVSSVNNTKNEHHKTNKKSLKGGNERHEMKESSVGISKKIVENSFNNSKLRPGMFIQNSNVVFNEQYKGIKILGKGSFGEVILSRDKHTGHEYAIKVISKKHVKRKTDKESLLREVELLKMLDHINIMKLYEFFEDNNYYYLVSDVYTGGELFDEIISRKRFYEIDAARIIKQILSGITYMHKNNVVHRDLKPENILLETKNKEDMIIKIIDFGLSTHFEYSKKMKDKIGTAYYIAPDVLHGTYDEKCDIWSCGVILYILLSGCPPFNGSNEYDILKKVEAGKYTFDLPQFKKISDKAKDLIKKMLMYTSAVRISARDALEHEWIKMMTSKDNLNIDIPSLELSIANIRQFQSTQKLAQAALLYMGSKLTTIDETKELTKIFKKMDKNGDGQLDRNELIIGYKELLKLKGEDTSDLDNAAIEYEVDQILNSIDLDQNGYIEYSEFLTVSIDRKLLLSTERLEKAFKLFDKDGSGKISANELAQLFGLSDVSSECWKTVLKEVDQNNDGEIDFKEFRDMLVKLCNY
Plasmodium falciparum protein kinase 6 (PK6, PF3D7_1337100), sequence (Q8IDW1 1-305): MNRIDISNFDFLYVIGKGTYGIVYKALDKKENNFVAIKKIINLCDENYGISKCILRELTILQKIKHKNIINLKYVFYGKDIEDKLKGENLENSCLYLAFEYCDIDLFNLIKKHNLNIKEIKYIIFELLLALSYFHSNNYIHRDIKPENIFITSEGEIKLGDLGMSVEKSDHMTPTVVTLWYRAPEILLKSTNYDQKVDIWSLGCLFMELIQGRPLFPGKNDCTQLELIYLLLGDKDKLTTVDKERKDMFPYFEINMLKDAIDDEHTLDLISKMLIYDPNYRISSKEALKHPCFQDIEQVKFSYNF
Protein kinase 7 (PK7), Plasmodium falciparum 3D7 (PF3D7_0213400), sequence (Q7YTF7 1-343): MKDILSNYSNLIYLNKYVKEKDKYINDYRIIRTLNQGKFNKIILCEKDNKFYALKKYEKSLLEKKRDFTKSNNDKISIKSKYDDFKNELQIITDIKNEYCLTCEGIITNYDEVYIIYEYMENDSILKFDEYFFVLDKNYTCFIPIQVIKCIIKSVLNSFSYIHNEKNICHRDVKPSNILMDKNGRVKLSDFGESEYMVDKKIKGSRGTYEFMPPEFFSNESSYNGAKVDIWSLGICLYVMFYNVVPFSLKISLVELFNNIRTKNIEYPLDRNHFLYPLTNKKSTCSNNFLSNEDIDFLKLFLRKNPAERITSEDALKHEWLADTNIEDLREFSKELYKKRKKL

Regarding `CC(C)N1CCN(C(CN2CCN(CCCOc3ccc(-c4ccccc4)cc3)CC2)c2ccc(F)cc2)CC1` (stereo not given), the growth inhibition in experiment [1] and in experiment [4] was 100% (active) each time. Besides, the inhibition (usually the drop in the measured response relative to a control, in per cent) in experiment [2] was 100% (active); in experiment [3] it was -2%. Also, the outcome in experiment [5], in experiment [6], in experiment [7] and in experiment [8] was inactive.

For the compound `CC(C)Cn1c2ccccc2c2nc3nc(N)nc(N)c3nc21`, the growth inhibition in experiment [1] was -1%; in experiment [4] it was 93% (active). Also, the inhibition in experiment [2] was 36%; in experiment [3], -3%. Further, the outcome in experiment [5], in experiment [6], in experiment [7] and in experiment [8] was inactive.

For `NC1=NC(c2ccccc2)(c2ccccc2)C(=O)N1Cc1ccc(-c2ccncc2)cc1`, the results for the growth inhibition in experiment [1] and in experiment [4] were 74% (active) and 96% (active), respectively. The inhibition is 20% in experiment [2] and 5% in experiment [3]. The result in experiment [5], in experiment [6], in experiment [7] and in experiment [8] was inactive.

For the compound `Fc1ccc(-c2oc(C3CCN(CCc4ccc(-c5nc(=S)o[nH]5)cc4)CC3)nc2COCC(F)(F)F)cc1`, the values for the growth inhibition in experiment [1] and in experiment [4] were 95% (active) and 97% (active), respectively. Also, the inhibition in experiment [2] is 5%; in experiment [3], 3%. The result in experiment [5], in experiment [6], in experiment [7] and in experiment [8] was inactive.

As to `CC(O)C1CCCCN1C(=O)c1cccc(-c2cccc(-c3nc4ccc(C(F)(F)F)cc4[nH]3)c2)c1` (stereo not given), the growth inhibition in experiment [1] and in experiment [4] was 100% (active) each time. The inhibition was 32% in experiment [2] and -5% in experiment [3]. Moreover, the result in experiment [5], in experiment [6], in experiment [7] and in experiment [8] was inactive.

With `CCCCCN1C(=O)C(c2ccccc2)(c2ccccc2)N=C1N`, the growth inhibition in experiment [1] is 68% (active); in experiment [4], 97% (active). Also, the inhibition in experiment [2] was 18%; in experiment [3] it was -1%. Further, the outcome in experiment [5], in experiment [6], in experiment [7] and in experiment [8] was inactive.

For `Cc1cccc2[nH]c(-c3cc(-c4cccc(Cl)c4)cnc3N)nc12`, the results for the growth inhibition in experiment [1] and in experiment [4] were 99% (active) and 101% (active), respectively. Besides, the inhibition in experiment [2] was 32%; in experiment [3] it was 2%. In addition, the result in experiment [5], in experiment [6], in experiment [7] and in experiment [8] was inactive.

For `CCCNCc1c(O)ccc2c(CNCCC)c(O)ccc12`, the growth inhibition was 9% in experiment [1] and 101% (active) in experiment [4]. In addition, the inhibition is 24% in experiment [2] and -1% in experiment [3]. Moreover, the outcome in experiment [5], in experiment [6], in experiment [7] and in experiment [8] was inactive.

Take `CCCCCCn1c(Sc2ccc(C#N)c([N+](=O)[O-])c2)nnc1-c1cc(OC)cc(OC)c1`: the growth inhibition is 41% in experiment [1] and 95% (active) in experiment [4]. For the same compound, the inhibition in experiment [2] was 35%; in experiment [3], -5%. Moreover, the outcome in experiment [5], in experiment [6], in experiment [7] and in experiment [8] was inactive.

Consider `O=C(NCC1CCN(C/C=C/c2ccccc2)CC1)Nc1ccc(Oc2ccccc2)cc1`, for which the growth inhibition was 11% in experiment [1] and 83% (active) in experiment [4]. In addition, the inhibition in experiment [2] is 40%; in experiment [3], -3%. In addition, the result in experiment [5], in experiment [6], in experiment [7] and in experiment [8] was inactive.

For `Nc1nc(Nc2cccc(O)c2)nc2ccccc12`, the growth inhibition in experiment [1] is 79% (active); in experiment [4] it was 96% (active). Moreover, the inhibition was 25% in experiment [2] and 4% in experiment [3]. The outcome in experiment [5], in experiment [6], in experiment [7] and in experiment [8] was inactive.

As for `O=C(NC1CCN(CCN2CCC(c3c[nH]c4ccccc34)CC2)CC1)c1ccc(-c2ccc(C(F)(F)F)cc2)cc1`, the growth inhibition in experiment [1] was 100% (active); in experiment [4] it was 99% (active). The inhibition in experiment [2] is 100% (active); in experiment [3] it was 4%. The result in experiment [5], in experiment [6], in experiment [7] and in experiment [8] was inactive.

In the case of `O=c1cc(NCCCNCc2scc3c(Cl)cc(C(F)(F)F)nc23)[nH]c2ccccc12`, the growth inhibition was 21% in experiment [1] and 99% (active) in experiment [4]. Also, the inhibition is 9% in experiment [2] and -1% in experiment [3]. Further, the result in experiment [5], in experiment [6], in experiment [7] and in experiment [8] was inactive.

With `Oc1cc(Nc2ccnc3cc(I)ccc23)ccc1F`, the growth inhibition in experiment [1] and in experiment [4] was 99% (active) each time. Further, the inhibition in experiment [2] is -6%; in experiment [3], 0%. Moreover, the outcome in experiment [5], in experiment [6], in experiment [7] and in experiment [8] was inactive.

`CCCNCc1ccc(-c2ccc(CN(Cc3ccc4c(c3)OCO4)C(=O)[C@H]3CCCO3)cc2)nc1`: the growth inhibition in experiment [1] is 39%; in experiment [4], 90% (active). In addition, the inhibition in experiment [2] is 18%; in experiment [3], -3%. For the same compound, the outcome in experiment [5], in experiment [6], in experiment [7] and in experiment [8] was inactive.

`CN(C)Cc1ccc(-c2ccc3c(Nc4ccc(Oc5ccccc5)cc4)ccnc3c2)o1`: the growth inhibition was 100% (active) in experiment [1] and 101% (active) in experiment [4]. Further, the inhibition in experiment [2] was 10%; in experiment [3], 2%. For the same compound, the result in experiment [5], in experiment [6], in experiment [7] and in experiment [8] was inactive.

As to `O=C(COc1ccc(F)cc1)NC1CCN(c2ccnc3cc(Cl)ccc23)C1` (stereo not given), the growth inhibition in experiment [1] is 100% (active); in experiment [4], 102% (active). In addition, the inhibition in experiment [2] is 24%; in experiment [3] it was -1%. The outcome in experiment [5], in experiment [6], in experiment [7] and in experiment [8] was inactive.

For `c1ccc2c3c(ccc2c1)Sc1c(ccc2ccccc12)N3`, the growth inhibition was 31% in experiment [1] and 92% (active) in experiment [4]. The inhibition in experiment [2] is -7%; in experiment [3], 0%. Further, the outcome in experiment [5], in experiment [6], in experiment [7] and in experiment [8] was inactive.

Consider `CC(C)(C)c1cc(C(=O)N2CCN(c3ccc(C(F)(F)F)cn3)CC2)n(Cc2ccc(F)cc2)n1`, for which the growth inhibition in experiment [1] is 26%; in experiment [4], 88% (active). Further, the inhibition in experiment [2] is 4%; in experiment [3] it was -1%. Further, the result in experiment [5], in experiment [6], in experiment [7] and in experiment [8] was inactive.

`CN1CCN(c2ccnc3ccc(NC(=O)Nc4cccc5c(-c6ccncc6)cccc45)cc23)CC1`: the growth inhibition in experiment [1] and in experiment [4] was 100% (active) each time. Besides, the values for the inhibition in experiment [2] and in experiment [3] were 7% and 1%, respectively. Further, the outcome in experiment [5], in experiment [6], in experiment [7] and in experiment [8] was inactive.
